The inhibition is the drop in the measured response relative to a control, in per cent.

In all, about 89,000 compounds went through this assay and about 440 (0.49%) were called active. This is one part of a sample in which actives are shown more often than they occur. A number with no mark means an inactive call.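 Rule for the calls: active = inhibition above the mean inhibition across all screened compounds plus 3 SD (cut at about 11% in these data); inactive = the rest.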

This is an account of results in PubChem BioAssay AID1117264 (The Scripps Research Institute Molecular Screening Center, 2014).

The target of this assay is RNA-editing ligase 1, mitochondrial (Trypanosoma brucei brucei) (UniProt P86926). Description: T. brucei editing ligase REL1 blockade – biochemical, FRET fluorescence, primary screen (AID 1117264).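 Note: 0% = plate median of test wells and 100% = NSC42067 control.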 The conditions noted are these: TbREL1 RNA ligation, at 9.66 µM, stronger effect = higher value.
Chain of RNA-editing ligase 1, mitochondrial (Trypanosoma brucei brucei) (P86926 whole entry, looked up): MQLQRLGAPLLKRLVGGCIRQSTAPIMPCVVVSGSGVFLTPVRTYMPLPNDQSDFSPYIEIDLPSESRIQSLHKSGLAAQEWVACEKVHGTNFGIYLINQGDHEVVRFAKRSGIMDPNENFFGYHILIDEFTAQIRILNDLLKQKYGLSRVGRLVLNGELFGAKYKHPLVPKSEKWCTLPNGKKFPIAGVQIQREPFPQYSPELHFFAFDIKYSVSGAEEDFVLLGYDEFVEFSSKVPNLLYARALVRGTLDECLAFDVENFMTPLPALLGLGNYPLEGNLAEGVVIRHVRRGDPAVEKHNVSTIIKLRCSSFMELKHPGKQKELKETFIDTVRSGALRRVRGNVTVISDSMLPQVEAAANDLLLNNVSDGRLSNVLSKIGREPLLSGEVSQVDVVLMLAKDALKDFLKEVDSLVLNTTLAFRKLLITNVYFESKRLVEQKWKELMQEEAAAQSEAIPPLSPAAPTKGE
For the compound `Cn1c(=O)c2c(nc(NCc3ccccc3)n2CC(N)=O)n(C)c1=O`, the inhibition was -2.6%. Regarding `Cc1cccc(NC(=S)NC23CN4CN(CN(C4)C2)C3)c1`, the inhibition was -3.73%. As for `COc1cccc(NC(=O)CN(C)C(=O)CSCc2nc3scc(-c4cccs4)c3c(=O)[nH]2)c1`, the inhibition was -0.31%. The value for `CC(C)C[C@@H](CO)N1CCN(Cc2ccc(O)cc2)CCC1=O` was -1.07%; that for `COc1ccc(N2CCN(CCNS(=O)(=O)c3ccc([N+](=O)[O-])cc3)CC2)cc1` was -4.76%. Consider `O=C(CN1CCN(c2ccccn2)CC1)NCc1cccs1`, for which the inhibition was -2.97%. Take `Cc1ccc(NS(=O)(=O)c2ccc(C(C)C)cc2)cc1S(=O)(=O)N1CCOCC1`: the inhibition was -0.97%.

For the compound `Cc1ccnc(NC(=O)c2ccco2)n1`, the inhibition is 2%.

For the compound `COc1cccc(NC(=O)CCNS(=O)(=O)c2ccc3c(c2)oc(=O)n3C)c1`, the inhibition is 3.31%. With `Cc1ccc(-n2c(SCC(=O)Nc3cccc4ccccc34)nnc2-c2ccccn2)cc1`, the inhibition was 2.33%. With `Cc1nnsc1C(=O)Nc1cccc(Cl)c1C`, the inhibition is 11.4% (active). Turning to `O=C(CCNC(=O)Cn1ccc2ccccc2c1=O)NCCC1=CCCCC1`, the inhibition is -2.59%. Consider `CCc1ccc(N(CC(=O)NCc2cccnc2)S(=O)(=O)c2ccccc2)cc1`, for which the inhibition is -1.98%.

As to `Cc1cc(C)c(OCC(=O)N(Cc2cccs2)C2CCS(=O)(=O)C2)c(C)c1` (stereo not given), the inhibition is 2.35%. Regarding `CNc1nc(Nc2ccc(C)c(Cl)c2)nc(N)c1[N+](=O)[O-]`, the inhibition was 13.4% (active). Consider `Cc1cccc(C(=O)Nc2ccc3c(c2)C(=O)N(CC(C)C)C3=O)c1`, for which the inhibition is 5.77%.

Take `CCc1ccc(CN2C(=O)c3ccccc3C2C(=O)NCC2CCCO2)cc1` (stereo not given): the inhibition was -0.89%. As for `O=C(CCCCCN1C(=O)C2C3C=CC(C3)C2C1=O)Nc1ccccn1` (stereo not given), the inhibition was -1.93%. As to `C=CCn1c(=S)[nH]c2scc(-c3ccco3)c2c1=O`, the inhibition was 20.5% (active). With `Cc1cc(=O)oc2cc(OCC(=O)Nc3nnc(C4CC4)s3)ccc12`, the inhibition is 4.82%. Consider `CC1(C)Cc2c(sc(NC(=O)C(=O)N3CCOCC3)c2C#N)CO1`, for which the inhibition was -1.21%.

Regarding `CCCCN(C1CCS(=O)(=O)C1)S(=O)(=O)c1ccc(C(C)C)cc1` (stereo not given), the inhibition was 0.44%. `COc1cc(/C=C/C(=O)n2cnc3ccccc32)cc(OC)c1OC`: the inhibition is 12% (active). `O=C(NCc1ccccc1)[C@H]1CCCN1C(=O)[C@H]1CCCN1C(=O)N1CCOCC1`: the inhibition is -0.82%. The value for `CCOC(=O)C1C(c2ccc(O)cc2)NC(=O)NC1(O)C(F)(F)F` (stereo not given) was -0.27%. For `COc1cc(NC(=O)CSC(=S)N2CCCC2)c(OC)cc1Cl`, the inhibition was 6.87%. Turning to `CC(=O)N(CN1C(=O)C2C3C=CC(C3)C2C1=O)c1cccc(Cl)c1` (stereo not given), the inhibition was -2.46%. Take `N/C(=N\OC(=O)Cc1ccc([N+](=O)[O-])cc1)c1ccccn1`: the inhibition was 5.64%. Under `CC1CN(CC(=O)NC(C)c2ccccc2)CC(C)O1` (stereo not given) stands 1.72%; under `Cc1ccc2c(CN3CCN(S(=O)(=O)c4ccccc4C(F)(F)F)CC3)cc(=O)oc2c1`, 6.44%. Under `NC(=O)COC(=O)c1ccc2c(c1)C(=O)N(Cc1ccco1)C2=O` stands -0.09%. For `COC(=O)c1ccc2c(c1)S(=O)(=O)NC2C` (stereo not given), the inhibition is -0.32%. Consider `COC(=O)C(C)Oc1ccc2c(c1)O/C(=C\c1cccc(Br)c1)C2=O` (stereo not given), for which the inhibition was 1.78%.

Regarding `Cc1cc(NS(=O)(=O)c2ccc(NC(=O)CSc3nnc(SCc4ccc(F)cc4)s3)cc2)nc(C)n1`, the inhibition is 1.56%.

With `O=C(Nc1cccnc1)c1cccc(S(=O)(=O)N2CCCC2)c1`, the inhibition is 3.63%. As to `Cc1cc(C)nc(NC(=S)N2CCN(c3ccc(C(F)(F)F)cn3)CC2)c1`, the inhibition was -3.25%. As for `COc1cccc(CNC(=O)CNS(=O)(=O)c2ccc3nc(C)sc3c2)c1OC`, the inhibition was -4.98%.

For `CC(C)Cc1nnc(NC(=O)CN2C(=O)NC3(CCCCC3)C2=O)s1`, the inhibition is 4.69%. On to `O=c1[nH]c(=O)c2nc3ccccc3nc2[nH]1`, for which the inhibition is -0.15%. Consider `CCN(C(=O)CSc1nnc(-c2ccc(OC(F)F)cc2)n1N)C1CCS(=O)(=O)C1` (stereo not given), for which the inhibition was -0.55%. Under `Cc1nc2ccc(C(=O)N3CCN(C(=O)C(C)(C)C)CC3)cc2n1C1CCCC1` stands -0.3%.

As for `COc1cccc2c1CCC(NC(C)=O)C2=O` (stereo not given), the inhibition is 0.33%. On to `Cc1ccc(S(=O)(=O)N(C)C)cc1NC(=O)COC(=O)c1c(C)noc1C`, for which the inhibition is -2.07%. Take `C[C@H](NC(=O)c1ccccc1Cl)C(=O)OCC(=O)N1CCN(c2ccccc2)CC1`: the inhibition was -4.27%. The value for `COc1cc(NC(=O)CCS(=O)(=O)c2ccc3c(c2)oc(=O)n3C)cc(OC)c1` was 12.5% (active); that for `COC(=O)c1c(C)c(C)nc(N)c1C#N` was -2.53%; that for `COc1ccc(N2C(=O)CC(Nc3ccc(F)cc3)C2=O)c([N+](=O)[O-])c1` (stereo not given) was -1.86%. In the case of `Cc1ccccc1NC(=O)Cn1cc(C(=O)C2CC2)c2ccccc21`, the inhibition was 2.47%. For the compound `COc1ccc(N2CCC(CNC(=S)Nc3c(C)cccc3C)C2)cc1` (stereo not given), the inhibition is -3.26%. Under `Cc1c(C(=O)OCC(=O)N2CCCC2=O)oc2ccccc12` stands -0.28%. Take `CCOc1ccc(C(=O)CCC(=O)Nc2ccncc2)cc1`: the inhibition was -0.23%. As to `Nc1nc(Nc2ccccc2)nc(NCCO)c1[N+](=O)[O-]`, the inhibition was 7.49%. Turning to `O=C(Nc1ccc(N2CCN(C(=O)c3ccccc3)CC2)c(Cl)c1)c1ncn[nH]1`, the inhibition was -4.97%. Take `Cc1ccc(NC(=O)Cn2cccc2C2=NC(c3ccccc3)CO2)c(C)c1` (stereo not given): the inhibition is -0.96%. In the case of `CCOc1ccc(NC(=O)CCCCCN2C(=O)[C@@H]3Cc4ccccc4CN3C2=O)cc1`, the inhibition is -0.69%. Take `CCCCCn1c(=O)[nH]c2cc(C(=O)NCCCN3CCCCC3C)ccc2c1=O` (stereo not given): the inhibition is 11.5% (active). Take `Cc1sc2ncn(CC(=O)NCCN(C)C)c(=O)c2c1S(=O)(=O)N1CCC(C)CC1`: the inhibition was -1.59%. Regarding `O=C(Cn1nnc(N2CCCCC2)n1)c1ccc(Cl)c(Cl)c1`, the inhibition was 2.76%.

`CN1CCC(=NNC(=O)c2ccc(N(Cc3ccc(Cl)cc3)S(C)(=O)=O)cc2)CC1`: the inhibition was 0.47%. The value for `O=C(N/N=C/c1cccc([N+](=O)[O-])c1)c1ccncc1` was 7.99%.
